# Experimental data from PubChem BioAssay AID651558 (National Center for Advancing Translational Sciences (NCATS), 2012).
# Among all 1,200 compounds or so, about 480 (40%) were called active. Roughly 29% stayed inconclusive and do not appear here. This is one part of the list. Values without a mark were called inactive. The call rests on the fitted dose curve; in most records, active means well fitted inhibition curve with a large enough effect; inconclusive means small, poorly fitted or top-dose-only effect; inactive means no such curve, though single readings can be large or run the other way.
# Assay: qHTS Assay to Find Inhibitors of Chronic Active B-Cell Receptor Signaling: Hit Validation in Primary Screen; further: nearly all actives have a fitted effect of over 75% in size
# Conditions: ABC-DLBCL IkB-luc/CBR ratio luminescence, 4 h; series mostly up to 46.1 µM; activity change, negative = inhibition: at the top concentration
# Summary of the method: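 Concentration series (3 nM to 46 uM) tested on TMD8 cells induced with doxycycline for 4 h. Filter-corrected green (IkBa fusion) over red (unfused) luciferase signal; Data were normalised to 10 uM MG-132 and untreated cell wells.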
# On the % scale 0 is the no-effect control and ±100 the full control effect; potency means the concentration at half of the fitted maximal effect.
SMILES,"activity change, negative = inhibition [%]",Potency
COc1cc(C(=O)N/N=C(\Cc2ncc[nH]2)c2ccccc2)cc(OC)c1OC,-14,
COc1ccc(/C=N/NC(=O)COc2ccccc2-c2ccccc2)cc1,,2590 nM (active)
Cc1cc(C(=O)OCC(=O)Nc2c(Cl)cccc2Cl)c(C)o1,-15.6,
CC(O)c1cccc(-c2ccc(CN3C[C@]4(CO)O[C@@H](CO)C[C@@H]4S3(=O)=O)cc2)c1 (stereo partly drawn),34.7,
CCOC(=O)N1CCC(NC(=O)CS(=O)(=O)Cc2nc(-c3ccccc3C)oc2C)CC1,-13.5,
CCCC(=O)Nc1ccc(C(=O)N/N=C/c2cccnc2)cc1,-1.77,
COCCNC(=S)N/N=C(\C)c1ccc(Cl)s1,-11.5,
COCCNC(=S)N/N=C(\C)c1ccc(Cl)c(Cl)c1Cl,-9.48,
COc1ccc(/C=N\NC(=O)c2c(C)nc3ccc(Br)cn23)cc1,30.1,
COc1ccc(C(=O)c2cc([N+](=O)[O-])ccc2N2CCOCC2)cc1,,2060 nM (active)
CCc1ccccc1NC(=S)N=Nc1c(O)n(C)c2ccc(S(=O)(=O)N3CCOCC3)cc12,26.3,
CCOc1cc(-c2cc(-c3ccc(NC(C)=O)cc3)nc(N)c2C#N)ccc1O,,20600 nM (active)
COc1ccc(-c2noc(CSc3nc(N)c(-c4ccccc4)c(=O)[nH]3)n2)cc1OC,,7310 nM (active)
CCC1=Nc2cc(C(=O)NCCCOC)ccc2Sc2ccccc21,,2060 nM (active)
Cn1c(=O)n(C)c2cc(NS(=O)(=O)c3ccc(Br)s3)ccc21,126,
C[C@H]1C[C@@H]2[C@H]([C@@H](O)C[C@@]3(C)[C@H]2CC[C@]3(O)C(=O)CO)[C@@]2(C)C=CC(=O)C=C12,47.4,
O=C(COc1ccccc1-c1ccccc1)N/N=C/c1cccc2ccccc12,,2060 nM (active)
COc1ccccc1N1CCN(C(=O)C2c3ccccc3Oc3ccccc32)CC1,,16400 nM (active)
O=C(Cc1ccc(-n2c(=O)c3ccccc3n(Cc3ccccc3Cl)c2=O)cc1)NCC1CCCO1 (stereo not drawn),,2590 nM (active)
CCOc1ccc2[nH]c(C(=O)N/N=C/c3ccc(OC)cc3)cc2c1,,2910 nM (active)
CCOc1ccc(NC(=S)N(CCc2c(C)[nH]c3ccccc23)Cc2cccnc2)cc1,-24,
CCOC(=O)c1ccc(NC(=S)NNC(C)(C)C)cc1,-6.72,
